High-throughput results deposited in PubChem BioAssay by National Center for Advancing Translational Sciences (NCATS).
Shown are actives, neighbours in structure and some others; about 13% of the full set was active somewhere.
Shiga toxin inh = blocks Shiga toxin action in Vero cells; Vero cells, Shiga toxin protein synthesis inhibition reporter; inhibition, % at 38.7 µM; hit rate 9.2% among 290,000; in the data active means inhibition mostly above about 28%, no sharp cut-off; inactive means mostly below about 43%
Lassa entry inh = blocks Lassa virus binding to or entry into cells; Lassa virus pseudotype entry inhibition, cell reporter; Potency, µM (doses to about 37.9 µM), actives largely listed as inhibitors; hit rate 1.2% among 300,000; AID 540256; calls by dose curve; tested in HEK293 cells; further: nearly all actives have a fitted effect of over 50% in size
CHX counter = counter-screen hit for Shiga toxin inhibitors, cycloheximide; cell reporter, cycloheximide protein synthesis inhibition counterscreen; hit rate 12% among 300,000; AID 2314; max response, %; in the data active means max response mostly above about 13%, no sharp cut-off; inactive means mostly below about 14%; further: read at 38.3 µM for the half of the compounds with a filed dose
MARV entry inh = blocks Marburg virus binding to or entry into cells. Potency, µM (top dose mostly 37.8 µM), actives largely listed as inhibitors. hit rate 1.8% among 300,000. Marburg virus pseudotyped entry inhibition, cell reporter; calls by dose curve; tested in HEK293 cells
HCV inh = blocks hepatitis C virus. Huh7.5.1 HCVcc-Cre infection, luciferase reporter, 44 h. Potency, µM (top dose mostly 41.8 µM), actives largely listed as inhibitors. hit rate 3.4% among 340,000; active means well fitted inhibition curve with a large enough effect; inconclusive means small, poorly fitted or top-dose-only effect, or another doubt; inactive means no such curve, though single readings can be large or run the other way
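Infectious HCV cell culture screen: compound-treated cells (1,000/well, pre-plated 4 h) are infected with HCVcc-Cre at roughly 0.5 moi and grown 44 h. Infection is quantified by luciferase signal after 15 min substrate incubation at room temperature.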
FMDV inh = antivirals against foot and mouth disease virus; FMDV antiviral cell-based qHTS; Potency, µM (highest dose often 57.9 µM), actives largely listed as inhibitors; hit rate 1.2% among 410,000; calls by dose curve; tested in HEK293T cells; further: read-out not given here; nearly all actives have a fitted effect of over 45% in size
A number is an active result.

Results for O=S(=O)(Nc1cccc2ccccc12)c1cccs1 ?
Shiga toxin inh: inactive; Lassa entry inh: inactive; CHX counter: 9.3; MARV entry inh: inactive; HCV inh: inactive; FMDV inh: inactive

How did CCOC(=O)CSc1nc2ccsc2c(=O)[nH]1 do in these assays?
Shiga toxin inh: inactive; Lassa entry inh: inactive; CHX counter: inactive; MARV entry inh: inconclusive; HCV inh: inactive; FMDV inh: inactive

Results for COc1ccc2ccc(=O)oc2c1CC(O)C(C)(C)O (stereo unspecified) ?
Shiga toxin inh: inactive; CHX counter: inactive; HCV inh: inactive; FMDV inh: inactive

How did CC(C)(C)c1ccc(C(=O)Nc2ccccc2C(=O)NCCN2CCOCC2)cc1 do in these assays?
Shiga toxin inh: inactive; CHX counter: 13.1; HCV inh: inactive; FMDV inh: inactive

How did Cc1cc(C(=O)COC(=O)c2ccco2)c(C)n1Cc1ccco1 do in these assays?
Shiga toxin inh: inactive; Lassa entry inh: 15µM; CHX counter: inactive; MARV entry inh: inconclusive; HCV inh: inactive; FMDV inh: 8.9µM

How did CC1(C)C=Cc2cc(-c3coc4cc(O)cc(O)c4c3=O)cc(O)c2O1 do in these assays?
HCV inh: 11.2µM; FMDV inh: inactive

Results for COc1ccccc1C1CC(=O)Nc2cc3c(cc21)OCCO3 (stereo unspecified) ?
Shiga toxin inh: inactive; Lassa entry inh: inconclusive; CHX counter: inactive; MARV entry inh: 2.1µM; HCV inh: inconclusive; FMDV inh: inconclusive

What do the screens show for `COc1ccc2cc3cc(C(=O)Nc4ccccc4N4CCN(C)CC4)oc3nc2c1`?
Shiga toxin inh: inactive; Lassa entry inh: inactive; CHX counter: inactive; MARV entry inh: inactive; HCV inh: 10µM; FMDV inh: inconclusive

How did C=CCc1c(C)nc(SC)nc1Nc1ccc(C(=O)O)cc1 do in these assays?
Shiga toxin inh: inactive; Lassa entry inh: inactive; CHX counter: inactive; MARV entry inh: inactive; HCV inh: inactive; FMDV inh: inactive

Results for NC(=O)N/N=C/c1ccc2cccc(OCc3ccccc3)c2n1 ?
Shiga toxin inh: inactive; Lassa entry inh: inactive; CHX counter: inactive; MARV entry inh: inactive; HCV inh: inactive; FMDV inh: inactive

How did COc1ccc(-c2n(CC(=O)OC3CC(C)CCC3C(C)C)c3ccccc3[n+]2C)cc1 (stereo unspecified) do in these assays?
Shiga toxin inh: inactive; Lassa entry inh: inconclusive; CHX counter: inactive; MARV entry inh: inconclusive; HCV inh: 11µM; FMDV inh: 5µM

Results for Cc1ccc(-c2csc3nc(-c4ccncc4)[nH]c(=O)c23)cc1 ?
Shiga toxin inh: inactive; CHX counter: inactive; HCV inh: 5.6µM; FMDV inh: inactive

How did CN(C(=O)c1ccc2c(c1)C(=O)N(CCC1=CCCCC1)C2=O)C1CCCCC1 do in these assays?
Shiga toxin inh: inactive; CHX counter: inactive; MARV entry inh: inactive; HCV inh: inactive; FMDV inh: inactive

What do the screens show for `C=CCc1c(C)nc(SC)nc1Nc1ccc(C(C)=O)cc1`?
Shiga toxin inh: 82; Lassa entry inh: inactive; CHX counter: 46; MARV entry inh: inactive; HCV inh: inconclusive; FMDV inh: inactive

Results for Cc1cc(NC(=O)c2cc(Cl)ccc2Cl)no1 ?
Shiga toxin inh: inactive; Lassa entry inh: inactive; CHX counter: inactive; MARV entry inh: inactive; HCV inh: inconclusive

How did CC(C)CC1C(=O)N(Cc2cn(CC3CCCCC3)nn2)CCS(=O)(=O)N1Cc1ccc(-c2ccncc2)cc1 (stereo unspecified) do in these assays?
Lassa entry inh: 14µM; FMDV inh: inactive

What do the screens show for `COc1cccc(-c2cnc3c(NC(C)=O)cc(-c4ccncc4)cn23)c1`?
FMDV inh: inactive

How did O=C(C[C@H]1C(=O)N(Cc2ccccc2)C[C@@H]1Cc1ccccc1)Nc1ccccc1 do in these assays?
Shiga toxin inh: inactive; Lassa entry inh: 16µM; CHX counter: inactive; HCV inh: inactive; FMDV inh: inactive

How did Cc1cccc2c1cnn2C(=O)Nc1ccccc1Cl do in these assays?
Shiga toxin inh: 63; Lassa entry inh: inconclusive; CHX counter: 35; MARV entry inh: inactive; HCV inh: inconclusive; FMDV inh: inactive

How did CC(=O)N1c2c(cc(Br)cc2S(=O)(=O)N2CCN(c3ccccc3)CC2)CC1C (stereo unspecified) do in these assays?
Lassa entry inh: inactive; MARV entry inh: inactive; FMDV inh: inconclusive

How did O=C1CC(c2ccc3c(c2)OCCO3)Oc2ccccc21 (stereo unspecified) do in these assays?
Shiga toxin inh: 80; CHX counter: 52; HCV inh: inactive; FMDV inh: inactive

What do the screens show for `O=C(OCn1ncc(Cl)c(Cl)c1=O)c1ccccc1Cl`?
Shiga toxin inh: inactive; Lassa entry inh: 6.5µM; CHX counter: inactive; MARV entry inh: 4.6µM; HCV inh: 4µM; FMDV inh: 10µM
